Results taken from PubChem BioAssay (NCATS).
Unmarked numbers belong to inactive results. Results filed as inconclusive are left out. Calls of active or inactive are those of the source. Unless noted, the call rests on the fitted dose curve; in most records, active means well fitted curve in either direction with a large enough effect (not every such curve was filed as active); inconclusive means small, poorly fitted or top-dose-only effect, or another doubt; inactive means flat fitted curve, though single readings scatter.

Experiments:
[1] = biological target: Lysosomal acid glucosylceramidase (Homo sapiens) (UniProt P04062); assay: Glucocerebrosidase-p2 (AID 348; in the data active means potency below about 10 µM; further: potency means the concentration at half of the fitted maximal effect); details: purified GBA, blue fluorogenic substrate, 40 min
Sequence of Lysosomal acid glucosylceramidase (Homo sapiens) (P04062 whole entry, looked up): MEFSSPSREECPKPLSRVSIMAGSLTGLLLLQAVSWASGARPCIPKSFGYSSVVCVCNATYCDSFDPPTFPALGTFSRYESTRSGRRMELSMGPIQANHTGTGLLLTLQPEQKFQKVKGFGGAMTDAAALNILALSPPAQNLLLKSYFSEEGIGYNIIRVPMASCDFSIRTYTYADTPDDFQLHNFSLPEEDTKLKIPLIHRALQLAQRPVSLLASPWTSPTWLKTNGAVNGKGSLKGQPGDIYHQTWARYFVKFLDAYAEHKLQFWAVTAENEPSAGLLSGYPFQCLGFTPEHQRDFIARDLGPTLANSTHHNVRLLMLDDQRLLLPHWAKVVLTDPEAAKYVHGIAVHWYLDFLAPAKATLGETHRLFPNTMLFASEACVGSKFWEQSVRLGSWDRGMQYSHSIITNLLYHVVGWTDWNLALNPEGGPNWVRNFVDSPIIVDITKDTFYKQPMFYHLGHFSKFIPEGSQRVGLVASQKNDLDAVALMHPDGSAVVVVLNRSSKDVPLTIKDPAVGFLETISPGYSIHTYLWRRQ
Procedure, shortened: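 Compounds titrated from 0.6 nM upwards against 0.2 nM enzyme in pH 5.9 citric acid/KH2PO4, taurocholate, tween-20; blue fluorogenic substrate 80 uM, 40 min room temperature, stopped and read Ex 365/Em 440 for AC50.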

[2] = AP1 Signaling Pathway (AID 357); details: ME-180 AP-1-bla reporter, EGF-induced, beta-lactamase ratio, 5 h; at 7.69 µM (top of the series) unless noted;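 further: ME-180 reporter cells stimulated with EGF at its EC50 level; on the % scale 0 is the no-effect control and ±100 the full control effect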
Procedure, shortened: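 First, ME-180 AP-1-bla cells were cultured overnight at 37 °C in low-serum Opti-MEM. Next, titrated compounds with EC50 EGF were incubated 5 hours. Finally, CCF4 was added for 2.5 hours and the 460/530 nm ratio recorded.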

[3] = NFAT Signaling Pathway (AID 444); details: Jurkat NFAT-bla M1, carbachol, beta-lactamase ratio, 5 h; at 7.69 µM (top of the series) unless noted;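 further: carbachol stimulus at about its EC50 of 1 µM final; on the % scale 0 is the no-effect control and ±100 the full control effect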
Procedure, shortened: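 Jurkat cells with NFAT-driven β-lactamase reporter and co-expressed M1 receptor, stimulated with carbachol (final 1 uM, ~EC50), compound titration, 5 h at 37 °C. CCF4 loaded 1 h at RT; 460/530 nm ratio gave %activity and AC50.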

[4] = Stat Signaling Pathway (AID 446); details: ME-180 SIE beta-lactamase reporter, IL-6 stimulated, 5 h; at 7.69 µM (top of the series) unless noted;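 further: ME-180 cervical cancer cells given 40 pM IL-6 alongside compound; SIE-controlled beta-lactamase reporter measured as 460/530 nm FRET emission ratio; on the % scale 0 is the no-effect control and ±100 the full control effect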
Procedure, shortened: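 ME-180 SIE-bla cells; overnight plating; cpd + IL-6 40 pM, 5 h, 37 C; LiveBLAzer 2.5 h RT; 460/530 nm emission ratio. Normalized to 300 pM IL-6 and 125 nM JAK inhibitor controls.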

[5] = biological target: Glucocorticoid receptor (Homo sapiens) (UniProt P04150); assay: GR-GFP Redistribution (AID 450;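 active means compounds whose dose series gives a full or clear partial fitted curve of increased nuclear translocation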; further: potency means the concentration at half of the fitted maximal effect); details: U2OS GR-GFP nuclear translocation, laser cytometry, 2 h
Sequence of Glucocorticoid receptor (Homo sapiens) (P04150 whole entry, looked up, the tested form may be a part): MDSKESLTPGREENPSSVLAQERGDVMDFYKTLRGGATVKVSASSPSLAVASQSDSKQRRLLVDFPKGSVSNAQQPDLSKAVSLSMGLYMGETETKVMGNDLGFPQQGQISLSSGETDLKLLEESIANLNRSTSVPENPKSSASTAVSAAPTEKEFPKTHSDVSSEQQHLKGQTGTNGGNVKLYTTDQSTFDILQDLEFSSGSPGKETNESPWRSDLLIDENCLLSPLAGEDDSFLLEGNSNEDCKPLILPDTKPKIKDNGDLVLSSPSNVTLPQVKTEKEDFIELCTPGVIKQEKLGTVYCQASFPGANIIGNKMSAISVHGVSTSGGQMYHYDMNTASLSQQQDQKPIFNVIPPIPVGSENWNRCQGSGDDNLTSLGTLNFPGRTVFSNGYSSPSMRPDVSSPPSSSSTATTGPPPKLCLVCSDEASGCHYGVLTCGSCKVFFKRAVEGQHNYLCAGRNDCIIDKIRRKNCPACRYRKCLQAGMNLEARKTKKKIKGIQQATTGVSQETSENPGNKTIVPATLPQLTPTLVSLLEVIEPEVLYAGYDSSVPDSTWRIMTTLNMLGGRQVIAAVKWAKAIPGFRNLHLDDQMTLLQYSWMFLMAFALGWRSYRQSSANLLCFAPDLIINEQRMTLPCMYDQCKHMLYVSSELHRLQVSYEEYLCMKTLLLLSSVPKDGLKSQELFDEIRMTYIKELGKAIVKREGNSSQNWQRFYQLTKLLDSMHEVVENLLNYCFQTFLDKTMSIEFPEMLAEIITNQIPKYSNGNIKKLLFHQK

[6] = biological target: Glucocorticoid receptor (Homo sapiens) (UniProt P04150); assay: GR-EFC Redistribution (AID 451; calls by dose curve; further: potency means the concentration at half of the fitted maximal effect); details: CHO-K1 GR-EFC translocation, beta-gal luminescence, 2 h
Procedure, shortened: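 CHO-K1 cells expressing nuclear EA and GR-ED fragments of b-gal; compounds titrated up to 46 uM final, 2 h at 37 C. GR nuclear translocation read as complemented b-gal luminescence after 1 h RT detection.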

[7] = biological target: Mitogen-activated protein kinase 10 (Mus musculus) (UniProt Q61831); assay: JNK3 AlphaScreen Assay (AID 530); details: JNK3 lysate, c-Jun phosphorylation; series mostly up to 11.4 µM;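 further: kinase came from lysate of stimulated human HepG2 cells; signal reports phosphorylation of biotinylated GST-cJun 1-79 at Ser73 with 10 µM ATP; on the % scale 0 is the no-effect control and ±100 the full control effect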
Procedure, shortened: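 Pre-activated (IL-1β/TNFα) JNK3 in HepG2 lysates phosphorylates biotin-GST-cJun(1-79), 10 uM ATP; anti-phospho-cJun(Ser73) AlphaScreen read at room temperature, pH 7.6 Tris buffer. Compounds pre-incubated 15 min as titrations.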

[8] = biological target: 3',5'-cyclic-AMP phosphodiesterase 4B (Homo sapiens) (UniProt Q07343); assay: qHTS Assay for Inhibitors of PDE-IV (AID 607; active means well fitted activation curve with a large enough effect in the main read-out, with a control signal flat, not every such curve was filed as active; further: % of control where 0% means no effect); details: HEK293 ACTOne CNG channel cells, membrane potential fluorescence; series mostly up to 22.9 µM
Sequence of 3',5'-cyclic-AMP phosphodiesterase 4B (Homo sapiens) (Q07343 whole entry, looked up): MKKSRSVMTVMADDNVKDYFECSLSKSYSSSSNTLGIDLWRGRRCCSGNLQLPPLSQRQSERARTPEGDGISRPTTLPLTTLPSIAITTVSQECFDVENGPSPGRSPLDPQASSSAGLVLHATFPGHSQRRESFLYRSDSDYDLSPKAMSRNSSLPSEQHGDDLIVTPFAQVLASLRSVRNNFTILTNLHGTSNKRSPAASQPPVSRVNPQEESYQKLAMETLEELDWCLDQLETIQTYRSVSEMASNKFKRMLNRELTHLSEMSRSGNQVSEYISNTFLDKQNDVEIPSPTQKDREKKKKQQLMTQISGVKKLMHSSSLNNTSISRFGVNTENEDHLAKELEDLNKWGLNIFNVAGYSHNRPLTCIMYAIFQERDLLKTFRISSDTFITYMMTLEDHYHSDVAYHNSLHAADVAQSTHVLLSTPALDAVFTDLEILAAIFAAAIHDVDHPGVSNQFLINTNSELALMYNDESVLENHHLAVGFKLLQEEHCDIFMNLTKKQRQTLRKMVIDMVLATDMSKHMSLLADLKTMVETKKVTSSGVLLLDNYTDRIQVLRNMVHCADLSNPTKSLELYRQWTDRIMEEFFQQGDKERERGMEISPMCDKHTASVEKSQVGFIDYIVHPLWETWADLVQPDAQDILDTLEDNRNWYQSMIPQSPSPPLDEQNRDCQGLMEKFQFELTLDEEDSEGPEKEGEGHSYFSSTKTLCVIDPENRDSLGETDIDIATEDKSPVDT
Procedure, shortened: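 ACTOne HEK293 cells carry a modified cAMP-gated CNG channel and express endogenous PDE4; plated 1000 cells/well, compounds up to 22.9 uM final. Membrane-potential dye fluorescence (ex 535/em 590) was read; parental cells received 10 uM forskolin + 100 uM RO 20-1724.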

| Compound | Potency [1] | activity change, negative = inhibition [2] | activity change, negative = inhibition [3] | activity, negative = inhibition [4] | Potency [5] | Potency [6] | Potency [7] | Potency [8] |
| --- | --- | --- | --- | --- | --- | --- | --- | --- |
| CN(C)CCSS(=O)(=O)O | > 11.4 µM | 6.2% | 5.08% | -1.46% | > 46 µM | > 9.22 µM | inactive | inactive |
| COc1cc(CN2CCCCC2)cc2cc(C(=O)O)c(=O)oc12 | > 11.4 µM | 17.3% | 15.7% | -2.43% | > 46 µM | > 9.22 µM | inactive | inactive |
| COC(=O)c1cc(-c2ccc3ccccc3c2)[nH]c(=O)c1C#N | > 11.4 µM | -3.94% | 1.77% | -1.42% | > 46 µM | > 9.22 µM | inactive | inactive |
| NC([N-]/N=C/c1ccccn1)=[S]=[Fe].O=S(=O)(O)O | > 11.4 µM | 8.56% | -1.69% | -13.8% | > 46 µM | > 9.22 µM | inactive | inactive |
| C(CCc1nnc2c(n1)CCCC2)Cc1nnc2c(n1)CCCC2 | > 11.4 µM | 6.86% | -8.87% | 0.257% | > 46 µM | > 9.22 µM | inactive | inactive |
| O=C(O)Cc1cccc2c(=O)cc(-c3ccccc3)oc12 | > 11.4 µM | -1.49% | -5.58% | -3.42% | > 46 µM | > 9.22 µM | inactive | inactive |
| Ic1ccc2c(c1)N(c1ccccc1)c1cc(Nc3ccc4nc5ccc(I)cc5[n+](-c5ccccc5)c4c3)ccc1N2 | 7.99 µM (active) | -4% | -3.73% | -4.86% | > 46 µM | > 9.22 µM | inactive | inactive |
| CC(C)CCNc1ncnc2[nH]ncc12 | > 11.4 µM | 6.28% | -25.7% | -5.65% | > 46 µM | > 9.22 µM | inactive | inactive |
| NNC(=O)[C@@H](O)[C@H](O)C(=O)NN | > 11.4 µM | -1.69% | 10.2% | -2.25% | > 46 µM | > 9.22 µM | inactive | inactive |
| N=C(N)C(N=Nc1ccccc1)C(=N)N (stereo not drawn) | > 11.4 µM | 1.88% | 3.59% | 1.6% | > 46 µM | > 9.22 µM | inactive | inactive |
| c1ccc(B2OC[C@@H]3OB(c4ccccc4)O[C@H]([C@@H]4COB(c5ccccc5)O4)[C@@H]3O2)cc1 | > 11.4 µM | -8.96% | 19.9% | -6.35% | > 46 µM | > 9.22 µM | inactive | inactive |
| CN(C)CCN1C(=O)CC[C@]2(C)C1=CC[C@@H]1[C@@H]2CC[C@]2(C)[C@H]1CC[C@]2(C)O | > 11.4 µM | 3.79% | -6.05% | 6.79% | > 46 µM | > 9.22 µM | inactive | inactive |
| CN(C)Cc1cc(C(C)(C)C)cc(CNC2CCCCC2)c1O | > 11.4 µM | -6.47% | -20.6% | 7.16% | > 46 µM | > 9.22 µM | inactive | inactive |
| Nc1ccccc1N=Nc1c(S(=O)(=O)O)cc2cc(S(=O)(=O)O)cc(O)c2c1O | > 11.4 µM | -8.99% | -1.89% | -10.2% | > 46 µM | > 9.22 µM | inactive | inactive |
| Cc1ccn2c(CCc3nnc4cc(C)ccn34)nnc2c1 | > 11.4 µM | 2.24% | 11% | -6.72% | > 46 µM | > 9.22 µM | inactive | inactive |
| Cc1cc2c(=O)[nH]c(N)nc2nc1C | > 11.4 µM | 1.82% | 7.25% | 9.62% | > 46 µM | > 9.22 µM | inactive | inactive |
| NC(N)=N[C@H](CC(=O)O)c1ccccc1 | > 11.4 µM | 5.91% | 1.32% | 3.35% | > 46 µM | > 9.22 µM | inactive | inactive |
| Nc1nc2c(c(=O)[nH]1)CN(CCCN1CCOCC1)CN2 | > 11.4 µM | 1.77% | 5.13% | 12.2% | > 46 µM | > 9.22 µM | inactive | inactive |
| C=C(C)CN(CC#N)CC(=C)C | > 11.4 µM | 2.17% | 9.57% | 16.5% | > 46 µM | > 9.22 µM | inactive | inactive |
| NCC(=O)[C@@H](O)[C@H](O)[C@H](O)CO | > 11.4 µM | -1.89% | 8.35% | 3.6% | > 46 µM | > 9.22 µM | inactive | inactive |
| CC(C)=C[C@H]1[C@@H](COC(=O)c2cc3c(cc2Cl)OCO3)C1(C)C | > 11.4 µM | 9.62% | 1.43% | 13.6% | > 46 µM | > 9.22 µM | inactive | inactive |
| [N-]=[N+]=N[C@@H]1[C@H](O)[C@H](CO)O[C@@H]1n1cnc2c(N)ncnc21 | > 11.4 µM | -7.07% | 9.28% | -12.3% | > 46 µM | > 9.22 µM | inactive | inactive |
| O=C(O)C(F)(F)C(F)(F)C(F)(F)C(F)(F)C(=O)O | > 11.4 µM | -0.129% | 6.75% | 5.2% | > 46 µM | > 9.22 µM | inactive | inactive |
| CCSCCCC(=O)O | > 11.4 µM | -6.6% | 2.17% | 8.19% | > 46 µM | > 9.22 µM | inactive | inactive |
| C[C@H](CCC(=O)O)[C@H]1CC[C@@H]2[C@@H]3CC[C@H]4C[C@@H](O)CC[C@@]4(C)[C@@H]3C[C@H](O)[C@@]21C | > 11.4 µM | 4.11% | 27.2% | 2.1% | > 46 µM | > 9.22 µM | inactive | inactive |
| O=C1c2ccccc2C(=O)N1c1ccc(Cc2ccc(N3C(=O)c4ccccc4C3=O)cc2)cc1 | > 11.4 µM | -0.978% | 8.54% | -2.37% | > 46 µM | > 9.22 µM | inactive | inactive |
